# Screening results: PubChem BioAssay, National Center for Advancing Translational Sciences (NCATS)
# ELG1 repair inh = blocks ELG1-dependent DNA repair in HEK293T cells; HEK293T ELG1-luciferase reporter, luminescence, 16 h; DNA damage induced by 5-fluorouridine; Potency, µM (titrated, usually from 46.1 µM), for inactives: at the highest dose activity change, negative = inhibition, hits mostly inhibitors; 2.3% of 330,000 active; AID 504467; further: on the % scale 0 is the no-effect control and ±100 the full control effect; nearly all actives have a fitted effect of over 55% in size
#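 In this reporter screen, reduction of luminescence relative to DMSO vehicle indicated activity. Compounds and 5-fluorouridine were added together to 2,000 cells per well, incubated for 16 hr at 37 °C, then developed with ONE-Glo.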
# KB-3-1 tox = kills parental KB-3-1 adenocarcinoma cells. KB-3-1 viability, CellTiter-Glo ATP luminescence, 72 h. Potency, µM (series often up to 46.1 µM), actives largely listed as cytotoxic. 1.4% of 400,000 active. AID 1347075; further: on the % scale 0 is the no-effect control and ±100 the full control effect; nearly all actives have a fitted effect of over 60% in size
#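 Screening of KB-3-1 cells (DMEM, 10% FBS, phenol-red free) ran from lowest to highest compound concentration; after 72 h at 37 °C viability was read luminescently and curves fitted.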
# KB-V1 cytotox = kills drug-selected multidrug resistant KB-V1 cells; Potency, µM (doses to about 46.1 µM), most hits filed as cytotoxic; KB-V1 MDR cells viability, CellTiter-Glo, 72 h; 3.4% of 400,000 active; further: on the % scale 0 is the no-effect control and ±100 the full control effect; nearly all actives have a fitted effect of over 60% in size
#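 In this primary screen, KB-V1 cells overexpressing P-gp are incubated with library compounds (lowest to highest concentration) for 72 h at 37 degrees C before a luminescent ATP viability read.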
# SW480 rerep = DNA re-replication induction in SW480 cells. SW480 DNA re-replication, Hoechst DNA content imaging, 48 h. Potency, µM (series often up to 46.1 µM), inactives show top-dose re-replication activation, usual class: activators. 1.8% of 340,000 active; further: % of control where 0% means no effect; nearly all actives have a fitted effect of over 55% in size
#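 Quantitative HTS format with DMSO vehicle controls; 48 hr drug incubation at 37 C, then 40 min Hoechst staining and scanning imager measurement at 405 nm excitation.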
# MCF10A rereplic = inducers of DNA re-replication in MCF 10A breast cells | MCF 10A DNA re-replication, Hoechst nuclear intensity, 48 h | Potency, µM (titrated, usually from 46.1 µM), for inactives: top-dose activity, positive = re-replication, most hits filed as activators | 2.9% of 350,000 active | AID 624296; further: % of control where 0% means no effect; nearly all actives have a fitted effect of over 50% in size
# Active calls of the source: *; i = inactive; ? = inconclusive; . = no result shown; [ ] = another dose, or the depositor's remark. An excerpt weighted towards active compounds, which were near 8.1% of everything screened. The call rests on the fitted dose curve; in most records, active means well fitted curve in the direction sought with a large enough effect; inconclusive means small, poorly fitted or top-dose-only effect, or another doubt; inactive means no such curve, though single readings can be large; an effect the other way counts as inactive or inconclusive. Potency means the concentration at half of the fitted maximal effect.
SMILES,ELG1 repair inh,KB-3-1 tox,KB-V1 cytotox,SW480 rerep,MCF10A rereplic
c1ccc(/N=C2\N=C(Nc3ccccn3)c3ccccc32)nc1,.,i,2.9µM*,?,23%
CSc1nn(-c2ccc(C(=O)OCC(=O)NC(=O)NC(C)C)cc2)c(=S)s1,?,i,i,-1%,3%
COC[C@H]1OC(=O)c2coc3c2[C@@]1(C)C1=C(C3=O)[C@@H]2CCC(=O)[C@@]2(C)C[C@H]1OC(C)=O,.,21µM*,?,8%,?
CC(C)CCNC(=O)CN1C(=O)CN=C(c2ccccc2)c2ccccc21,0%,i,i,0%,-2%
CSCCC(c1nnnn1Cc1ccccc1)N1CCC(n2c(=O)[nH]c3ccccc32)CC1 (configuration not stated),.,i,10µM*,.,.
CC[C@H](C)[C@@H]1NC(=O)CNC(=O)c2csc(n2)[C@H](C(C)(C)O)OC(=O)C(C)(C)[C@H](CCCC(C)(Cl)Cl)OC(=O)c2csc1n2,.,0.46µM*,13µM*,.,.
Cc1cc2c(cc(C(=O)N3CCC(C(=O)NC4CCCC4)CC3)n2Cc2c(F)cccc2Cl)o1,23µM*,i,?,0%,11%
CSCCC(c1nnnn1Cc1ccccc1)N1CCC2(CC1)C(=O)NCN2c1ccccc1 (configuration not stated),.,i,15µM*,.,.
Cc1ccc(N=Nc2cc(C)ccc2N)cc1,?,i,i,7%,?
CC[C@]1(O)CC[C@H]2[C@@H]3CCC4=CCCC[C@@H]4[C@H]3CC[C@@]21C,.,.,.,24µM*,?
CCOC(=O)[C@]12Cc3cc(Cl)ccc3[C@H]1N(CC(=O)OC)C(=O)c1ccccc12,.,3.7µM*,12µM*,.,.
CCn1nc(-c2ccccc2)nc2c(=O)n(C)c(=O)nc1-2,?,5.2µM*,i,?,1.5µM*
CCCNC(=O)N1[C@H]2CC[C@@H]1C(C(=O)OC)=C(c1ccc(-c3ccccc3)c(F)c1)C2,0%,?,?,-16%,5%
CCC(=O)Nc1cc(C(=O)O)ccc1S(=O)(=O)c1ccc(C)cc1,2%,i,i,-4%,-32%
COC(=O)C1=C(c2cccc(OC)c2OC)C[C@@H]2CC[C@H]1N2C(=O)NCCO,.,i,?,8%,3%
CC(C)(C)OC(=O)c1c(N)n(Cc2ccco2)c2nc3ccccc3nc12,?,i,i,?,?
COc1ccc(CCn2c(NN=C3CCCCC3)nc3c2c(=O)[nH]c(=O)n3C)cc1,?,?,i,5%,-1%
N=C(N)c1c(O)n(C2CCCCC2)c(=O)n(C2CCCCC2)c1=O,-8%,21µM*,i,?,?
CCC(=O)N1N=C(c2c(O)n(C)c(=O)n(C)c2=O)CC1c1ccccc1 (configuration not stated),?,21µM*,?,?,12%
Oc1c(Cl)cccc1Cc1cc(Cl)cc(Cl)c1O,.,?,?,1%,12µM*
C#CC(C)(O)CC (configuration not stated),.,.,.,0%,11%
Cc1cccc(-n2c(/C=C/c3c(C)[nH]c4ccccc34)nc3ccccc3c2=O)c1,.,i,i,.,.
O=[N+]([O-])c1ccc(Sc2nc3ccccc3o2)c([N+](=O)[O-])c1,?,i,?,4.1µM*,12µM*
CN(C)c1ccc(N=O)cc1,.,i,?,.,.
CCN1/C(=C/C=C/C2=[N+](CC)c3ccccc3C2(C)C)C(C)(C)c2ccccc21,.,0.0065µM*,8.2µM*,.,.
SMILES,ELG1 repair inh,KB-3-1 tox,KB-V1 cytotox,SW480 rerep,MCF10A rereplic
CC(=O)OCC1=C(C(=O)O)N2C(=O)[C@@H](N)[C@@H]2SC1,.,.,.,-7%[20.6 µM],2%[20.6 µM]
CCOC(=O)[C@]12Cc3cc(Cl)ccc3[C@H]1N(C(C)C)C(=O)c1ccccc12,.,2.6µM*,5.2µM*,.,.
CNc1ccc2oc(C[C@H]3O[C@@]4(CC[C@H]3C)O[C@H]([C@H](C)C(=O)c3ccc[nH]3)[C@H](C)C[C@H]4C)nc2c1C(=O)O,5.8µM*,4.1µM*,3.7µM*,?,4.6µM*
Cc1c(C(=O)O)cc(-c2ccccc2)n1Cc1ccccc1,-2%,i,i,-3%,-6%
COc1ccccc1N1CCN(CCc2c[nH]c3cc4c(cc23)OCO4)CC1,.,i,18µM*,13%,17%
COC1=C(C)C(=O)c2c(c(COC(N)=O)c3n2C[C@@H]2[C@@H]3N2C)C1=O (some centres not stated),.,i,?,.,.
Nc1nc(F)nc2c1ncn2[C@@H]1O[C@H](CO)[C@@H](O)[C@@H]1O,0%,0.65µM*,0.65µM*,11%,-4%
O=[N+]([O-])c1ccc(N2CCOCC2)c2c1no[n+]2[O-],.,?,5.2µM*,.,.
O=C1CCN(C(=O)CCCn2c(=O)oc3ccccc32)CC1,15%,i,i,-12%,0%
COCCOC(=O)c1c(N)n(Cc2ccco2)c2nc3ccccc3nc12,-4%,i,i,0%,-2%
CCc1ccc(N2NC(=O)/C(=C/C=C/c3ccco3)C2=O)cc1,3%,i,i,17%,21µM*
Cc1ccc2c(c1Cl)NC(C(=O)O)C1CC(Sc3ccccc3[N+](=O)[O-])C(Cl)C21 (configuration not stated),-10%,i,i,-7%,8%
CC(=O)c1ccc(NC(=O)c2cc(CC(C)C)on2)cc1,?,i,i,2%,1%
CC(C)Oc1cccc(NC(=O)c2cccn(Cc3ccc4c(c3)OC(F)(F)O4)c2=O)c1,?,?,i,?,13µM*
Cc1ccc2nc(-c3ccncc3)cc(C(=O)N3CCC4(CC3)OCCO4)c2c1,?,i,i,-4%,9%
O=C(Nc1ccc2c(c1)OCO2)c1cccn(Cc2ccccc2)c1=O,.,i,i,.,.
c1ccc(CCN2CCOCC2)cc1,.,i,i,.,.
